Screens: PubChem, National Center for Advancing Translational Sciences (NCATS)
ELG1 genotoxic = induces genotoxicity in HEK293T cells with luciferase-tagged ELG1; HEK293T ELG1-luciferase reporter, luminescence, 16 h; Potency, µM (highest dose often 46 µM), for inactives: at the top dose activity change, positive = activation, hits mostly activators; 330,000 compounds, 1.3% hits; AID 504466; further: % of control where 0% means no effect; nearly all actives have a fitted effect of over 60% in size
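Genotoxic stress is detected as increased luminescence from luciferase-tagged ELG1 in HEK293T cells, measured with ONE-Glo after a 16 hr treatment at 37 °C.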
SMN2 splice up = SMN2 splice variant enhancement; HEK293 SMN2-luciferase splicing reporter, luminescence, 30-36 h; Potency, µM (highest dose often 46.1 µM), without a hit: top-dose activity change, positive = activation, hits mostly activators; 210,000 compounds, 2.8% hits; further: % of control where 0% means no effect; nearly all actives have a fitted effect of over 55% in size
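qHTS luciferase splicing reporter: luminescence rises when SMN2 exon 7 is included in transfected HEK293 cells. Compound exposure lasted 30-36 h at 37C, with 4.5 mM final sodium butyrate as control, followed by a ONE-Glo read.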
p53 reactivator = restores transcriptional activity of mutant p53; H1299 p53-A138V BP100-luciferase reporter, luminescence, 24 h; Potency, µM (highest dose often 92.2 µM), for the others: at the highest dose activity change, positive = activation, hits mostly activators; 320,000 compounds, 0.063% hits; further: % of control where 0% means no effect; nearly all actives have a fitted effect of over 45% in size
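H1299 (p53-null), stable ts p53-A138V + BP100-Luc; 1000 cells/well, Opti-MEM/10% FBS; cpd 4 pt, 1:5; 24 h, 37 deg C, 5% CO2; detection reagent 10 min RT; luminescence.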
FLuc modulator = firefly luciferase modulation, counter-screen for miR-21 project | P08659 | purified FLuc, Km substrates, luminescence inhibition | Potency, µM (doses to about 57.5 µM), inactives show at the top dose activity change, negative = inhibition, usual class: inhibitors | 360,000 compounds, 6.9% hits | AID 588342;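 further: plate controls were vehicle for no effect and reference inhibitor for full effect; nearly all actives have a fitted effect of over 55% in size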
Target sequence (P08659 whole entry, looked up): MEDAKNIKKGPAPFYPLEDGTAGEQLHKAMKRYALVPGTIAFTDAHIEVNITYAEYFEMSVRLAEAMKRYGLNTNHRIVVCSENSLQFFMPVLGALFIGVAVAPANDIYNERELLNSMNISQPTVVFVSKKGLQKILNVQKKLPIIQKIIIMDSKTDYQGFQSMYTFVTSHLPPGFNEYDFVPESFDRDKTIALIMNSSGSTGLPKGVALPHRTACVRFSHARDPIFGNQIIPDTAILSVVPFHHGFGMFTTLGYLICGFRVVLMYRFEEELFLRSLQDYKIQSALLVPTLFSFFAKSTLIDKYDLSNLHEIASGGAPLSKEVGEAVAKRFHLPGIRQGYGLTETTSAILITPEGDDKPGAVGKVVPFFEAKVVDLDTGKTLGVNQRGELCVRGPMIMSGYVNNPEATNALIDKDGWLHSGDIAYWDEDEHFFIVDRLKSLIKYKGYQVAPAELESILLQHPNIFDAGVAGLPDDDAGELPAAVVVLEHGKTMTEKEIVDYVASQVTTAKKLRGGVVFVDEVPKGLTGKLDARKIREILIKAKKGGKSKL
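Purified P. pyralis luciferase (10nM final) with 10uM D-luciferin and 10uM ATP (Km levels) in 50mM Tris acetate pH 7.5, 10mM Mg acetate, 0.01% Tween-20, 0.05% BSA; qHTS 6-point titration, ~60 µM downward; luminescence read.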
Rab9 promoter act = activates the Rab9 promoter | Potency, µM (doses to about 9.22 µM), for the others: top-dose activation, negative = inhibition, hits mostly activators | 320,000 compounds, 2.8% hits | Huh7 Rab9 promoter-luciferase reporter, luminescence, 24 h; further: % of control where 0% means no effect; nearly all actives have a fitted effect of over 60% in size
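Promoter activation is measured as luciferase luminescence in Huh7 cells stably transfected with a Rab9 promoter–luciferase construct, following 24 h compound exposure at 37 °C and 10 min reagent incubation at ambient temperature.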
NPC1 prom act = activates the NPC1 promoter; Potency, µM (series often up to 9.22 µM), for the others: at the top dose activation, hits mostly activators; 320,000 compounds, 2.4% hits; Huh7 NPC1 promoter luciferase reporter, 24 h; further: % of control where 0% means no effect; nearly all actives have a fitted effect of over 60% in size
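Readout is luciferase luminescence, reflecting NPC1 promoter activation in stably transfected Huh7 cells after 24 h compound exposure at 37 °C in reduced-serum medium with 10% FBS.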
Numbers without * were called inactive; ? = inconclusive; . = no result given; [ ] = dose if it differs, or a comment. Shown are actives, neighbours in structure and some others; about 7.4% of the full set was active somewhere. The call rests on the fitted dose curve; in most records, active means well fitted curve in the direction sought with a large enough effect; inconclusive means small, poorly fitted or top-dose-only effect, or another doubt; inactive means no such curve, though single readings can be large; an effect the other way counts as inactive or inconclusive. Potency means the concentration at half of the fitted maximal effect.

SMILES	ELG1 genotoxic	SMN2 splice up	p53 reactivator	FLuc modulator	Rab9 promoter act	NPC1 prom act
O=C(Nc1ccc(F)cc1)C1CCN(c2nc3ccccc3nc2C(F)(F)F)CC1	.	.	.	6%	.	.
O=C(Cn1ncc2c3ccccc3n(Cc3ccc(Cl)cc3)c2c1=O)NCc1cccs1	.	7%	.	-2%	.	.
CCN(CC)c1ccc(/C=c2\sc3nnc(-c4ccccc4Cl)n3c2=O)cc1	0%	-11%	1%	-14%	0%	1%
CC(=O)Nc1ccc2nc(-c3cc(C)ccc3C)[nH]c2c1	.	0%	.	?	.	.
O=C(/C=C/c1ccccc1)Nc1cccnc1	?	.	-5%	6.7µM*	2.2µM*	2.2µM*
Cc1cc(=O)[nH]c(N/N=C/c2ccc(F)cc2)n1	7%	.	12%	?	23%	16%
COC(=O)/C(=C1/OC(=O)C(c2ccccc2)=C1O)c1ccccc1	.	4%	.	.	.	.
c1ccc(OCCOc2ncnc3ccccc23)cc1	?	3%	17%	?	4µM*	3.5µM*
O=C(O)CSc1nnc(-c2ccc3c(c2)OCO3)o1	1%	-1%	-11%	?	-3%	-2%
CC(C)c1ccc(NC(=O)COc2ccccc2)cc1	?	.	?	17µM*	?	?
CN1CCc2nc(NC(=O)COc3ccc4ccccc4c3)sc2C1	-20%	-72%	-3%	2%	0%	-3%
CC(C)(C)OC(=O)N1CCC(c2c(C(=O)NC3CCCCC3)cnn2-c2cccc(F)c2)CC1	.	.	.	0%	.	.
Cc1cccc(NC(=O)c2ccc(C(=O)c3ccccc3)cc2)n1	21µM*	.	20%	9.5µM*	?	?
COc1ccccc1Cc1nc(-c2cccnc2)no1	10%	.	2%	-4%	-3%	2%
CC1CC(C)CN(c2oc(-c3ccccc3F)nc2C#N)C1 (stereo not given)	-2%	.	9%	0%	0%	0%
Cc1ccc(NC(=O)CN2CCCCCC2)c(Br)c1	?	11%	23%	12µM*	4µM*	4µM*
CCOc1ccc(-c2nc(-c3ccc(OC)cc3)no2)cc1OCC	-1%	-30%	?	-3%	1%	-1%
CCOc1cc(C(=O)NC(=S)Nc2ccc(Cl)c(C(=O)O)c2)cc(OCC)c1OCC	1%	.	0%	-1%	1%	-13%
NC(=O)CCC(NC(=O)c1ccc(Cl)cc1)C(=O)NCCc1ccc2c(c1)OCCO2 (stereo not given)	0%	.	2%	5%	-4%	-9%
Cc1ccc2c(c1)-c1c(cnn1CC(=O)N1CCN(c3ccccc3F)CC1)CO2	.	16%	.	-2%	.	.
O=C(Nc1ccccc1)Nc1ccccc1C(=O)NCc1ccccc1	1%	1%	-3%	21µM*	15%	5%
O=C(Nc1ccc(NC(=O)c2cc3ccccc3o2)cc1)c1ccco1	6%	.	8%	-15%	20%	13%
COc1ccc(/C=C2\SC(=O)N(CCNC(=O)CCS(=O)(=O)c3ccc(C)cc3)C2=O)cc1	?	16µM*	?	9.5µM*	2.8µM*	?
CCC1CN(C(=O)Nc2cc(C)ccc2OC)c2cc(Cl)ccc2O1 (stereo not given)	.	.	.	-17%	.	.
CCn1c2ccccc2c2cc(NC(=O)N3CCOCC3)ccc21	?	?	11%	3%[2.3 µM]	3.5µM*	?
SMILES	ELG1 genotoxic	SMN2 splice up	p53 reactivator	FLuc modulator	Rab9 promoter act	NPC1 prom act
COc1ccc(CC(=O)Nc2nc(-c3cc(OC)ccc3OC)cs2)cc1	-10%	-39%	3%	-3%	-5%	-8%
COc1ccc(CCN2C(=NC(=O)CCC(=O)O)SC3CS(=O)(=O)CC32)cc1OC (stereo not given)	-3%	11%	?	27µM*	7%	-1%
C#CCSc1nnc(-c2ccc(OC)cc2)o1	10µM*	?	20%	7.6µM*	2.8µM*	2.8µM*
Cc1cc(C(=O)Nc2sc3c(c2C#N)CCC3)no1	6.5µM*	?	5%	5.4µM*	29%	-3%
COc1cccc(NC(=O)c2ccccc2-c2nc(-c3cccc(C)c3)no2)c1	1%	-5%	15%	17µM*	26%	?
COc1ccc(-c2cc3ccc(O)c(CN4CCOCC4)c3oc2=O)cc1OC	.	.	.	-2%	.	.
Cn1c(O)c(N=NC(=O)CNC(=O)c2cccnc2)c2ccccc21	2%	.	-1%	0%	0%	-4%
Cc1cc(C)cc(-n2c(SCC(=O)N3CCCCCC3)nc3c([nH]c4ccccc43)c2=O)c1	.	.	.	-1%	.	.
Cc1cccc(C(=O)Nc2cc(C)ccc2NC(=O)COc2ccccc2)c1	-5%	-7%	-1%	1%	-3%	2%
Cc1ccc(-c2cn(-c3cccc(Cl)c3)c(S(=O)(=O)CC(=O)Nc3ccccc3F)n2)cc1	.	13µM*	.	?	.	.
CC(C)(C)C(=O)Nc1nc2cc3c(cc2s1)OCO3	?	.	?	4.8µM*	1.1µM*	2µM*
CCOc1ccc(Nc2nc(N)nc(CSC(=S)N3CCOCC3)n2)cc1	5%	.	3%	?	29%	2.8µM*
COc1cccc(NC(=O)CN2C(=O)CSc3ccc(S(=O)(=O)N4CCCC4)cc32)c1	.	.	.	-12%	.	.
Cc1cc(N/N=C/c2ccc(N(C)C)cc2)nc(NCc2ccccc2)n1	-12%	.	-2%	11µM*	-12%	2%
O=C(c1cc(-c2ccc(Cl)cc2Cl)on1)N1CCCCCC1	4.6µM*	.	?	1.2µM*	0.71µM*	0.71µM*
CCOc1ccc2nc(NC(=O)C3CSC4(C)CCC(=O)N34)sc2c1 (stereo not given)	1%	.	-8%	21µM*	20%	1%
O=C(Nc1nnc(S(=O)(=O)N2CCCCCC2)s1)c1ccccc1Cl	2%	.	.	-21%	3%	-6%
Cc1cccnc1NC(=S)NC(=O)/C=C/c1ccco1	?	13%	?	?	?	3%
CCN(c1ccc(NC(=O)COC(=O)c2cccs2)cc1)C(C)C	0%	?	3%	8.5µM*	13%	-1%
COc1ccc(-c2cc(=O)c3cc(F)ccc3[nH]2)cc1	11%	-3%	19%	?	6%	2%
Cc1ccc2nc(SCC(=O)c3ccccc3)nc(=O)n2c1	?	.	?	11µM*	?	2.5µM*
CCOc1ccc(-c2csc(/C(C#N)=C/c3ccc(Br)cc3)n2)cc1	.	-2%	.	-4%	.	.
CC(C)(C)S(=O)(=O)c1cnc2c(-c3ccc(Cl)cc3)cnn2c1N	1%	-14%	1%	?	24%	21%
